# Source: PubChem BioAssay AID1345085 (National Center for Advancing Translational Sciences (NCATS), 2018)
# Inconclusive results are not listed. A number with no mark means an inactive call. The source made the active and inactive calls. Calls follow the shape of the dose curve; as a rule, active = well fitted cell-killing curve with a large enough effect; inconclusive = small, poorly fitted or top-dose-only effect, or effect the other way; inactive = no such curve, though single readings can be large or run the other way.
# Test system: JEG-3
# Experiment: Confirmatory qHTS for gynecologic anti-cancer compounds from libraries of approved drugs and bioactive compounds; also: nearly all actives have a fitted effect of over 55% in size
# Settings: gynecologic cancer cell panel viability, ATPlite luminescence, 48 h; series mostly up to 57.6 µM
# Summary of the method: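 Seeding 1,000 cells per well preceded overnight (16 h) attachment, after which 48 h drug treatment across 57.5 uM–0.977 nM (11 points) was applied. Remaining cellular ATP, detected by ATPlite luminescence, defined IC50.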
# % is scaled to controls: 0 for no effect and ±100 for the full control effect; potency is read from the fitted curve at half-maximal effect.
SMILES,Potency,"activity change, negative = viability loss"
CCn1c(-c2nonc2N)nc2c(C#CC(C)(C)O)ncc(OCC3CCCNC3)c21 (configuration not stated),inactive,
CC[C@]1(O)C[C@H]2CN(CCc3c([nH]c4ccccc34)[C@@](C(=O)OC)(c3cc4c(cc3OC)N(C=O)[C@H]3[C@@](O)(C(=O)OC)[C@H](OC(C)=O)[C@]5(CC)C=CCN6CC[C@]43[C@@H]65)C2)C1,0.193 µM (active),
CC(Oc1ccc2[nH]nc(/C=C/c3cnn(CCO)c3)c2c1)c1c(Cl)cncc1Cl (configuration not stated),6.85 µM (active),
Cc1cnc(CNC(=O)c2c(=O)c3ccc(N4CCCN(C)CC4)nc3n3c2sc2ccccc23)cn1,,-17.5% [at 10.6 µM]
CCC1C(=O)N(C)c2cnc(Nc3ccc(C(=O)NC4CCN(C)CC4)cc3OC)nc2N1C1CCCC1 (configuration not stated),0.0153 µM (active),
COc1cc2c(Nc3ccc(NC(=O)c4ccccc4)cc3)ncnc2cc1OCCCN1CCOCC1,27.3 µM (active),
Cc1c(NC(=O)OCC2COCCN2)cn2ncnc(Nc3ccc4c(cnn4Cc4cccc(F)c4)c3)c12 (configuration not stated),30.6 µM (active),
Oc1cn2c(n1)Nc1ccc(Cl)c(Cl)c1C2,inactive,
CC(=O)Nc1cccc(-n2c(=O)n(C3CC3)c(=O)c3c(Nc4ccc(I)cc4F)n(C)c(=O)c(C)c32)c1,inactive,
CN(C[C@@H]1COCCO1)S(=O)(=O)Nc1ccc2ccc3ncc(-c4cnn(C)c4)cc3c(=O)c2c1,inactive,
COc1cccc2c1C(=O)c1c(O)c3c(c(O)c1C2=O)C[C@@](O)(C(=O)CO)C[C@@H]3O[C@H]1C[C@H](N)[C@H](O)[C@H](C)O1,1.09 µM (active),
O=C(Nc1cccnc1)N1CCC(Cc2cccc(Oc3ccc(C(F)(F)F)cn3)c2)CC1,7.69 µM (active),
O=C(O)C1(Cc2cccc(Nc3nccs3)n2)CCC(Oc2cccc(Cl)c2F)CC1 (configuration not stated),inactive,
C=CC(=O)Nc1cc2c(Nc3ccc(F)c(Cl)c3)ncnc2cc1OCCCN1CCOCC1,27.3 µM (active),
Cc1cc(Nc2nc(N[C@@H](C)c3ncc(F)cn3)ncc2Cl)n[nH]1,inactive,
COc1cc(N2CCC(N3CCN(C)CC3)CC2)ccc1Nc1ncc(Cl)c(Nc2ccccc2S(=O)(=O)C(C)C)n1,19.3 µM (active),

SMILES,Potency,"activity change, negative = viability loss"
COc1ccc(-c2ccc3c(N4CCOCC4C)nc(N4CCOCC4C)nc3n2)cc1CO (configuration not stated),inactive,
O=c1cc(CN2CCOCC2)occ1OCCCCCSc1ccnc2cc(C(F)(F)F)ccc12,8.63 µM (active),
CCCCc1nc2cc(/C=C/C(=O)NO)ccc2n1CCN(CC)CC,1.53 µM (active),
CC(Oc1cc(-n2cnc3ccc(CN4CCN(C)CC4)cc32)sc1C(N)=O)c1ccccc1C(F)(F)F (configuration not stated),1.93 µM (active),
Nc1ccn([C@@H]2O[C@H](CO)[C@@H](O)C2(F)F)c(=O)n1,inactive,
O=c1[nH]c(=O)n([C@H]2C[C@H](O)[C@@H](CO)O2)cc1Br,inactive,
CC(C)c1nn(-c2c(Cl)cccc2Cl)c2nc(Cc3ccc(OCCO)cc3)[nH]c(=O)c12,0.0685 µM (active),
CCCCc1oc2ccc(NS(C)(=O)=O)cc2c1C(=O)c1ccc(OCCCN(CCCC)CCCC)cc1,27.3 µM (active),
CC(C)Oc1ccc2c(=O)c(-c3ccccc3)coc2c1,24.3 µM (active),
Nc1ccc(C(=O)Nc2cccc(-c3nc(N4CCOCC4)c4oc5ncccc5c4n3)c2)cn1,5.44 µM (active),
CN1C2CCC1CC(OC(=O)[C@H](CO)c1ccccc1)C2 (some centres not stated),inactive,
O=C(c1ccc(F)c(F)c1Nc1ccc(I)cc1F)N1CC(O)([C@@H]2CCCCN2)C1,24.3 µM (active),
CNC1CCC(N(Cc2cccc(-c3ccncc3)c2)C(=O)c2sc3ccccc3c2Cl)CC1 (configuration not stated),27.3 µM (active),
Cc1nc(Nc2n[nH]c3c2CN(C(=O)NC(CN(C)C)c2ccccc2)C3(C)C)c2sccc2n1 (configuration not stated),0.544 µM (active),
CNC(=O)c1nn(C)c2c1C(C)(C)Cc1cnc(Nc3ccc(N4CCN(C)CC4)cc3)nc1-2,6.85 µM (active),
CC[C@H](CC#N)OC(=O)N[C@@H](C)c1cccc(NC(=O)Nc2ccc(-c3cnco3)c(OC)c2)c1,15.3 µM (active),
